# Results as given in PubChem BioAssay.
# Active and inactive are the calls of the source.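 Rule for the calls: active = GFP response below 50% of the DMSO control; inconclusive = fewer than 70 events counted for a yeast strain; inactive = the rest.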
# Assay: hit retest on RPL19A-GFP reporter strain – cell-based, S. cerevisiae, flow cytometry, cherry picks, mother/daughter gates, confirmation (AID 2270)
# Settings: 3 h, at 10 µM, stronger effect = lower value, 100 = same GFP as DMSO wells
row,SMILES,GFP response vs DMSO
1,CCN(C(=O)c1ccccc1Cl)c1ccccc1,98.5% (inactive)
2,CCN(CC)CCNC(=O)Cn1c(-c2ccccn2)nc2ccccc21,99.5% (inactive)
3,Nc1cc(N)nc(SCC(=O)N2CCc3ccccc32)n1,100% (inactive)
4,N#C/C(=C\c1ccc(N2CCOCC2)o1)c1ccccc1,98.2% (inactive)
5,CS(=O)(=O)N1CCc2cc(C(=O)Nc3ccc(COCC(F)(F)F)cc3)ccc21,102% (inactive)
6,CCc1noc(C)c1C(=O)Nc1nc(-c2ccc(Cl)cc2Cl)cs1,95.6% (inactive)
7,O=C(O)c1ccc2c3c(ncnc13)-c1ccccc1C2=O,113% (inactive)
8,Cc1ccc(NC(=O)c2ccccc2)cc1,100% (inactive)
9,Cc1ccc(C)c(-c2nnc(NC(=O)c3ccc([N+](=O)[O-])o3)o2)c1,101% (inactive)
10,COc1ccc(N2C(=O)C(Cl)=C(Oc3cccc(OC)c3)C2=O)cc1,90.9% (inactive)
11,Cc1cc(C)c(S(=O)(=O)ON2C(=O)c3ccccc3C2=O)cc1C,88.4% (inactive)
12,O=C(COC(=O)/C=C/c1cccs1)Nc1nc(-c2ccccc2)cs1,101% (inactive)
13,CCOc1ccccc1/C=C/C(=O)c1ccc(Cl)cc1,98.2% (inactive)
14,O=C(NC(=S)NNC(=O)c1cnccn1)c1ccc(F)cc1,110% (inactive)
15,Cc1ccc(Nc2c(-c3ccccn3)nc3ccc(C)cn23)cc1,97.4% (inactive)
16,O=c1/c(=C/c2cccc3ccccc23)sc2ncnn12,112% (inactive)
17,Cc1c(NC(=O)/C(C#N)=C/c2c(N3CCCCC3)nc3ccccn3c2=O)c(=O)n(-c2ccccc2)n1C,95% (inactive)
18,CS(=O)(=O)N1N=C(c2ccco2)CC1c1ccc(Br)cc1 (stereo not given),98.4% (inactive)
19,O=C(Oc1ccnc2cc(Cl)ccc12)N1CCCCCC1,99.3% (inactive)
20,Cc1c([N+](=O)[O-])cnc(Sc2ccccc2)c1[N+](=O)[O-],100% (inactive)

row,SMILES,GFP response vs DMSO
1,Cc1cc(C(=O)Nc2nc(-c3ccccn3)cs2)ccc1[N+](=O)[O-],104% (inactive)
2,COc1cc(/C=C/C(=O)c2c(O)cc(C)oc2=O)cc(OC)c1O,98.2% (inactive)
3,COc1ccc2ccccc2c1/C=N/Nc1cccc(C(=O)O)c1,99.4% (inactive)
4,CCn1c(=O)c(C(=O)NC(C)C)c(O)c2ccccc21,101% (inactive)
5,CCOc1cc(N2CCOCC2)c(OCC)cc1NC(=O)C(NC(=O)c1ccco1)C(C)C (stereo not given),102% (inactive)
6,CNC(=O)/C(C#N)=C/c1c(N(Cc2ccccc2)Cc2ccccc2)nc2c(C)cccn2c1=O,97.2% (inactive)
7,O=C(COc1ccccc1)N1CCN(c2ncnc3c2cnn3-c2ccccc2)CC1,98.7% (inactive)
8,O=S(=O)(c1ccc(Oc2ccccc2)cc1)N1CCOCC1,98.2% (inactive)
9,O=S(=O)(/N=C(/Nc1ccc(F)cc1F)c1ccc(Cl)cc1)c1ccccc1,101% (inactive)
10,CC(=O)Nc1cccc(Oc2ccc(-c3noc(C)n3)cc2)c1,95.8% (inactive)
11,C/C(=N/NC(=O)c1ccc(C(C)(C)C)cc1)c1ccccn1,110% (inactive)
12,O=C(Sc1cccc2cccnc12)c1ccccc1Br,96.8% (inactive)
13,CCOc1cc(-c2nc3cc(C)ccn3c2NCC2CCCO2)ccc1O (stereo not given),103% (inactive)
14,Oc1ccccc1/C=N/c1c(-c2ccco2)nc2ccccn12,99.5% (inactive)
15,Cc1ccc(C2=NN(S(C)(=O)=O)C(c3ccc4c(c3)OCO4)C2)cc1 (stereo not given),101% (inactive)
16,COc1ccccc1NC(=O)Cn1nnc(-c2ccccc2NC(=O)c2ccco2)n1,95.9% (inactive)
17,Cc1ccc(C(=O)N/C(=C/c2ccco2)C(=O)N2CCOCC2)cc1,103% (inactive)
18,COc1ccc(-c2cc3cc(C(=O)O)ccn3c2C(=O)c2ccccc2)cc1,97% (inactive)
19,COc1ccccc1C(=O)NNC(=S)NC(=O)c1cccs1,116% (inactive)
20,CC(=O)Oc1c(C)cc(Cl)cc1C(=O)Nc1ccc([N+](=O)[O-])cc1Cl,97% (inactive)

# Same assay, conditions: 3 h, measured here: daughter cell gate, at 10 µM, stronger effect = lower value, 100 = same GFP as DMSO wells
row,SMILES,GFP response vs DMSO [%]
1,CCN(C(=O)c1ccccc1Cl)c1ccccc1,99
2,CCN(CC)CCNC(=O)Cn1c(-c2ccccn2)nc2ccccc21,98.1
3,Nc1cc(N)nc(SCC(=O)N2CCc3ccccc32)n1,101
4,N#C/C(=C\c1ccc(N2CCOCC2)o1)c1ccccc1,97.3
5,CS(=O)(=O)N1CCc2cc(C(=O)Nc3ccc(COCC(F)(F)F)cc3)ccc21,104
6,CCc1noc(C)c1C(=O)Nc1nc(-c2ccc(Cl)cc2Cl)cs1,95.6
7,O=C(O)c1ccc2c3c(ncnc13)-c1ccccc1C2=O,95.3
8,Cc1ccc(NC(=O)c2ccccc2)cc1,99
9,Cc1ccc(C)c(-c2nnc(NC(=O)c3ccc([N+](=O)[O-])o3)o2)c1,95.7
10,COc1ccc(N2C(=O)C(Cl)=C(Oc3cccc(OC)c3)C2=O)cc1,76.4
11,Cc1cc(C)c(S(=O)(=O)ON2C(=O)c3ccccc3C2=O)cc1C,90.8
12,O=C(COC(=O)/C=C/c1cccs1)Nc1nc(-c2ccccc2)cs1,99.9
13,CCOc1ccccc1/C=C/C(=O)c1ccc(Cl)cc1,97.1
14,O=C(NC(=S)NNC(=O)c1cnccn1)c1ccc(F)cc1,91.7
15,Cc1ccc(Nc2c(-c3ccccn3)nc3ccc(C)cn23)cc1,106
16,O=c1/c(=C/c2cccc3ccccc23)sc2ncnn12,113
17,Cc1c(NC(=O)/C(C#N)=C/c2c(N3CCCCC3)nc3ccccn3c2=O)c(=O)n(-c2ccccc2)n1C,95.1
18,CS(=O)(=O)N1N=C(c2ccco2)CC1c1ccc(Br)cc1 (stereo not given),98.1
19,O=C(Oc1ccnc2cc(Cl)ccc12)N1CCCCCC1,97.3
20,Cc1c([N+](=O)[O-])cnc(Sc2ccccc2)c1[N+](=O)[O-],96.9

row,SMILES,GFP response vs DMSO [%]
1,Cc1cc(C(=O)Nc2nc(-c3ccccn3)cs2)ccc1[N+](=O)[O-],107
2,COc1cc(/C=C/C(=O)c2c(O)cc(C)oc2=O)cc(OC)c1O,99.6
3,COc1ccc2ccccc2c1/C=N/Nc1cccc(C(=O)O)c1,98.6
4,CCn1c(=O)c(C(=O)NC(C)C)c(O)c2ccccc21,98.7
5,CCOc1cc(N2CCOCC2)c(OCC)cc1NC(=O)C(NC(=O)c1ccco1)C(C)C (stereo not given),101
6,CNC(=O)/C(C#N)=C/c1c(N(Cc2ccccc2)Cc2ccccc2)nc2c(C)cccn2c1=O,98.1
7,O=C(COc1ccccc1)N1CCN(c2ncnc3c2cnn3-c2ccccc2)CC1,98.4
8,O=S(=O)(c1ccc(Oc2ccccc2)cc1)N1CCOCC1,98.4
9,O=S(=O)(/N=C(/Nc1ccc(F)cc1F)c1ccc(Cl)cc1)c1ccccc1,101
10,CC(=O)Nc1cccc(Oc2ccc(-c3noc(C)n3)cc2)c1,93.4
11,C/C(=N/NC(=O)c1ccc(C(C)(C)C)cc1)c1ccccn1,107
12,O=C(Sc1cccc2cccnc12)c1ccccc1Br,92.3
13,CCOc1cc(-c2nc3cc(C)ccn3c2NCC2CCCO2)ccc1O (stereo not given),105
14,Oc1ccccc1/C=N/c1c(-c2ccco2)nc2ccccn12,98.1
15,Cc1ccc(C2=NN(S(C)(=O)=O)C(c3ccc4c(c3)OCO4)C2)cc1 (stereo not given),99.6
16,COc1ccccc1NC(=O)Cn1nnc(-c2ccccc2NC(=O)c2ccco2)n1,96.1
17,Cc1ccc(C(=O)N/C(=C/c2ccco2)C(=O)N2CCOCC2)cc1,100
18,COc1ccc(-c2cc3cc(C(=O)O)ccn3c2C(=O)c2ccccc2)cc1,95.6
19,COc1ccccc1C(=O)NNC(=S)NC(=O)c1cccs1,126
20,CC(=O)Oc1c(C)cc(Cl)cc1C(=O)Nc1ccc([N+](=O)[O-])cc1Cl,96
